The record followed here is PubChem BioAssay.

Inconclusive results are not listed. Calls of active or inactive are those of the source. Cut-off not given; nearly all actives show IC50 up to about 30 µM.

The assay can be described thus: SU-DIPG-XXV glioma cell viability, MIPE5.0 library, qHTS (AID 1347068).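 On IC50: cells exposed to compound for 48 hours before viability readout.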 A general note: qHTS replaces the single test concentration by a dilution series.
Take `Cn1cc(-c2nc(N[C@@H]3CCCC[C@@H]3N)c(F)c3c2C(=O)NC3)cn1`: the outcome was inactive.
Same read-out and setting: with `Cn1c(=O)c(-c2c(Cl)cccc2Cl)cc2cnc(Nc3cccc(C(=O)O)c3)nc21` the entry was “inactive”.
Same read-out and setting: with `CCN(c1cc(C#CCN2CCOCC2)cc(C(=O)NCc2c(C)cc(C)[nH]c2=O)c1C)C1CCC(N(C)CCOC)CC1` (centres undefined) the entry was “inactive”.
In the case of `CNCCN(C)Cc1cn[nH]c1-c1ccc(OC2CC(OCCC3CCOCC3)C2)cc1` (centres undefined), the compound was classed as inactive.
On to `Cc1ccc(C2=Nc3ccc(Cl)cc3OC2)cc1`, for which the compound was classed as inactive.
As for `Cc1cccc(-c2[nH]ncc2-c2ccc(F)c(-c3cnn(CCO)c3)c2)n1`, the IC50 – broadly, the concentration needed to halve the response being measured – is 26.3 µM (active).
Turning to `CS(=O)(=O)Nc1cc2occ(NC=O)c(=O)c2cc1Oc1ccccc1`, the outcome was inactive.
The same measure, in the same setting: for `Cc1c(F)cc(C(=O)NC2CC2)cc1-c1ccc(C(=O)NCC(C)(C)C)cn1` the value was “inactive”.
The same measure, in the same setting: for `CONC(=O)Nc1ccc(-c2sc3c(c2CN(C)Cc2ccccc2)c(=O)n(-c2ccccc2)c(=O)n3Cc2c(F)cccc2F)cc1` the value was “inactive”; for `C[C@@H]1O[C@@H](O[C@@H]2\C=C/C=C\C=C/C=C\C[C@H](C)OC(=O)/C=C\[C@H]3O[C@@H]3C[C@H](O)C[C@]3(O)C[C@@H](O)[C@@H](C(=O)O)[C@H](C2)O3)[C@H](O)[C@H](N)[C@@H]1O`, “inactive”; for `NC(=O)c1nc(F)c[nH]c1=O`, “inactive”.
On to `CCS(=O)(=O)c1ccc2oc(-c3ccc4ccccc4c3)nc2c1`, for which the compound was classed as inactive.
Same read-out and setting: for `CC#Cc1cncc(-c2ccc3c(c2)[C@@]2(N=C(C)C(N)=N2)C2(CCC(OC)CC2)C3)c1` (some centres undefined) the value was “inactive”; for `Fc1ccc(-c2csc3ncnc(NCc4ccc5c(c4)OCO5)c23)cc1`, “inactive”.
Still for that read-out and setting: for `C[C@@H]1CN(CC(=O)N2CC(C)(C)c3ncc(Cc4ccc(F)cc4)cc32)[C@@H](CN2CCOC[C@H]2C)CN1` the value was “inactive”.
Turning to `CNC(=O)[C@H](Cc1c[nH]c2ccccc12)NC(=O)[C@@H](CC(=O)NO)CC(C)C`, the call was inactive.
For `CCn1c(=O)c(-c2ccc(-c3cncc(C)n3)cc2Cl)cc2cnc(NCCC3CCN(C)CC3)nc21`, the IC50 was 1.86 µM (active).
As to `O=C(Nc1cccc(C(F)(F)F)c1)Nc1cc(S(=O)(=O)NC2CC2)ccc1-c1ccsc1`, the result was inactive.
Take `CC(C)Cc1ccc([C@@H](C)C(=O)NS(C)(=O)=O)cc1`: the result was inactive.
In the case of `Nc1n[n+]([O-])c2ccccc2[n+]1[O-]`, the result was inactive.
With `Cn1cnc(-c2cc3nccc(Oc4ccc(NC(=S)NC(=O)Cc5ccccc5)cc4F)c3s2)c1`, the IC50 is 4.17 µM (active).
Consider `CCOC(=O)c1ccnc(CNCC(=O)N(CC)CCN(C)C)c1`, for which the compound was classed as inactive.
The same measure, in the same setting: for `Cn1cc(-c2ccc3c(c2)CCN3C(=O)Cc2cccc(C(F)(F)F)c2)c2c(N)ncnc21` the value was “inactive”; for `COc1cc(-c2cc(-c3ccc(N4CCNCC4)cc3)cnc2C)cc(OC)c1OC`, “inactive”.
